# Shown are actives, neighbours in structure and some others; about 12% of the full set was active somewhere.
# PLK1 PBD block – inhibitors of human PLK1 polo-box domain binding; Plk1 PBD binding of FITC phosphopeptide, fluorescence polarization; Potency, µM, inactives show max response, negative = inhibition, most hits filed as inhibitors; hit rate 2.8% among 360,000; P53350; also: series mostly up to about 57 µM; % is scaled to controls: 0 for no effect and ±100 for the full control effect; nearly all actives have a fitted effect of over 65% in size
# G9a block – blocks human histone lysine methyltransferase G9a. Q96KQ7. Potency, µM (top dose mostly 102 µM), for inactives: at the highest dose activity, negative = inhibition, most hits filed as inhibitors. G9a H3K9 monomethylation, AlphaScreen, 2 h. hit rate 8.8% among 350,000; also: % is scaled to controls: 0 for no effect and ±100 for the full control effect; nearly all actives have a fitted effect of over 75% in size
# Target sequence (Q96KQ7 913-1193 limits assumed): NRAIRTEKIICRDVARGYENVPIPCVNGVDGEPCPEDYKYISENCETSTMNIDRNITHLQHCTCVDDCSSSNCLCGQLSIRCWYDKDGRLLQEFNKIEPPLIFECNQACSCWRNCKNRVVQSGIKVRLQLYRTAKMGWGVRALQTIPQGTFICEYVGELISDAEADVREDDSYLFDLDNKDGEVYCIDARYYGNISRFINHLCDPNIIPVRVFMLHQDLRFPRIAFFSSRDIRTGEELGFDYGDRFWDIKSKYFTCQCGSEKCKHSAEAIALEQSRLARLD
#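 Readings reflect AlphaScreen signal from monomethyl-H3K9 antibody detection. HMT at 20 nM; substrate b-H3K9 500 nM; cofactor SAM 20 uM; 2 h RT reaction; compounds tested as titrations in qHTS with 15 min preincubation.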
# Sfp inh – blocks B. subtilis Sfp PPTase activity | Q9F4F7 | Biochemical Sfp PPTase activity, qHTS | Potency, µM, inactives show largest response in the series, negative = inhibition, actives largely listed as inhibitors | hit rate 3.5% among 310,000 | AID 1490;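 also: the enzyme is Sfp with the accession as filed and its product quenches rhodamine fluorescence; 0% = enzyme reaction without inhibitor and -100% = no enzyme wells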
#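 Step 1, compound plus 15 nM Sfp-PPTase, 15 min, room temperature. Step 2, add rhodamine-CoA (5 uM) and BHQ-2-YbbR (12.5 uM). Step 3, read 525/598 nm fluorescence at 0 and 30 min.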
# JMJD2A Tudor inh – inhibitors of human JMJD2A Tudor domain. Potency, µM (titrated, usually from 114 µM), without a hit: top-dose activity change, negative = inhibition, usual class: inhibitors. hit rate 4.4% among 390,000. AlphaScreen JMJD2A-Tudor / H3K4me3 peptide binding. AID 504339; also: % is scaled to controls: 0 for no effect and ±100 for the full control effect; nearly all actives have a fitted effect of over 50% in size
# HP1b chromo inh – blocks HP1-beta chromodomain binding to methylated histone tails | P83916 | AlphaScreen HP1-beta / biotin-H3K9me3 peptide binding | Potency, µM (series often up to 114 µM), without a hit: top-dose activity change, negative = inhibition, usual class: inhibitors | hit rate 0.56% among 390,000; also: nearly all actives have a fitted effect of over 70% in size
# Target sequence (P83916 whole entry, looked up): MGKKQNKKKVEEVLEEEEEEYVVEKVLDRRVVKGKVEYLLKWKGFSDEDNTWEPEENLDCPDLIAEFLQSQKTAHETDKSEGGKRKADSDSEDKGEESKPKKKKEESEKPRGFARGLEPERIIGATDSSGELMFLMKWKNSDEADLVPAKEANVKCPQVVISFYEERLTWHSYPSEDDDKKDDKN
#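 HP1-beta protein (50 nM final) preincubated 30 min at room temperature with biotinylated H3(1-18)K9me3 peptide (50 nM) in PBS pH 7.4, 0.01% Tween-20, then compound added for 30 min. AlphaScreen streptavidin donor/nickel chelate acceptor beads (10 ug/mL final), 30 min dark, luminescence read.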
# BAZ2B inh – BAZ2B (human) inhibition. hit rate 4.4% among 360,000. AID 504333. Q9UIF8. AlphaScreen BAZ2B-H3K14Ac peptide displacement. Potency, µM (top dose mostly 114 µM), without a hit: at the highest dose activity change, negative = inhibition, most hits filed as inhibitors; also: % is scaled to controls: 0 for no effect and ±100 for the full control effect; nearly all actives have a fitted effect of over 60% in size
#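 Protein-peptide AlphaScreen: BAZ2B 50 nM, b-H3K14Ac 50 nM, 1x PBS pH 7.4 + 0.01% Tween-20. Preincubation 30 min RT; cpd 30 min RT (top 110 uM); beads 20 min RT, light-protected.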
# * hit, by the source's call; ? = inconclusive; . = no result given; ! = not confirmed by another sample; [ ] = dose if it differs, or a comment. Calls follow the shape of the dose curve; as a rule, active = well fitted curve in the direction sought with a large enough effect; inconclusive = small, poorly fitted or top-dose-only effect, or another doubt; inactive = no such curve, though single readings can be large; an effect the other way counts as inactive or inconclusive. Potency is read from the fitted curve at half-maximal effect.
SMILES,PLK1 PBD block,G9a block,Sfp inh,JMJD2A Tudor inh,HP1b chromo inh,BAZ2B inh
Cc1ccc(N=C2C(=S)N(c3ccc(C)cc3)C(=N)N2/N=C/c2ccc(Cl)cc2)cc1,?,?,40µM*,?,3.5µM*,?
CC(C)C[C@H](NC(=O)[C@@H]1CCCN1C(=O)[C@H](CO)NC(=O)[C@H](Cc1ccccc1)NC(=O)CNC(=O)[C@@H]1CCCN1C(=O)[C@@H]1CCCN1C(=O)[C@@H](N)CCCN=C(N)N)C(=O)O,.,.,6%,.,.,.
COc1cc(/C=C\C(=O)N2CCC=CC2=O)cc(OC)c1OC,.,9%[21.5 µM],15%,.,.,.
CCN(CCCNC(=O)CSc1cc(=O)n(C)c2ccccc12)c1ccccc1,.,?,.,?,11%,.
CCn1c(=O)c([N+](=O)[O-])c(NCC(O)c2ccccc2)c2ccccc21 (stereo unspecified),-11%,-10%[59 µM],8%,1%,13%,-4%
COc1ccc(NC(=O)NCc2ccco2)c(OC)c1,12µM*,?,6%,-33%,7%,-8%
CN(C(=S)SCc1ccccc1)C1CCS(=O)(=O)C1 (stereo unspecified),-13%,-24%,11%,-6%,24%,-18%
COC(=O)c1ccc(Cn2c(=O)cc(C(F)(F)F)c3c(C)nn(C)c32)cc1,.,32%[59 µM],.,4%,44%,-12%
CC(C)c1ccc(NC2CCCN(C(=O)c3ccnc(Cl)c3)C2)cc1 (stereo unspecified),-9%,25µM*,14%,-32%,24%,?
COC(=O)c1ccc(C(=O)Nc2ccc(N)cc2N)cc1,-2%,45µM*,-29%,-26%,-1%,?
Cn1nnnc1Sc1ncnc2scc(-c3ccc(-c4ccccc4)cc3)c12,.,.,.,-15%,50%,.
Cc1cc(C)n2ncc(C(=O)NCC(C)C)c2n1,.,.,.,1%,.,.
CCN(CC)c1ccc(C=Nc2cc(C)cc(C)c2)c(O)c1,-10%,8.9µM*,-2%,-20%,-4%,9%
CCNC(=S)N=Nc1c(O)n(Cc2ccc(Cl)cc2)c2ccccc12,-15%,?,?,?,?,?
O=C(Nc1ccc(Br)cc1)C1CCN(c2ncccn2)CC1,.,-3%[59 µM],.,-12%,42%,-10%
CC(=O)Nc1ccc(NC(=O)c2ccc3c(c2)N(Cc2cccc(Cl)c2)C(=O)c2ccccc2S3=O)cc1 (stereo unspecified),.,-30%[59 µM],.,-17%,-4%,2%
CC(=O)N1c2ccccc2C2(O)N=C(C)SC12 (stereo unspecified),5.3µM*,1.4µM*,-95%,5.6µM*,?,?
Cc1cccc2sc(=S)[nH]c12,21µM*,.,.,.,.,.
Cc1ccccc1-n1c(SC/C(O)=C(\C#N)c2nc3ccccc3[nH]2)nnc1-c1ccncc1,?,?,10%,79µM*,?,-2%
Nn1cc(-c2ccccc2)nc1SCC(=O)Nc1ccc(S(N)(=O)=O)cc1,-18%,?,12%,-30%,10%,-32%
CC1CCN(C(=S)NC(=O)c2cccc([N+](=O)[O-])c2)CC1,-7%,71µM*,11%,-28%,24%,-25%
Fc1ccccc1Oc1nc(-c2ccncc2)nc2ccccc12,9%,.,-16%,-6%,38%,5%
Cc1nn(-c2ccccc2)c2nc(C3CC3)cc(C(=O)Nc3ccccc3F)c12,.,-1%[59 µM],.,-6%,16%,10%[57.1 µM]
CCOc1ccc(NC(=O)NNC(=O)c2ccc(CC)s2)cc1,-17%,.,2%,-34%,28%,-32%
CCN(CCCNC(=O)CSc1cc(=O)n(CC)c2ccccc12)c1ccccc1,.,?,.,50µM*,?,?
SMILES,PLK1 PBD block,G9a block,Sfp inh,JMJD2A Tudor inh,HP1b chromo inh,BAZ2B inh
CCC(C)N1CCCCC1C(=O)Nc1c(C)cc(C)cc1C (stereo unspecified),1%,21%[59 µM],18%,-1%,24%,10%
CCN(CC)CCN(C(=O)c1cc2ccccc2cc1OC)c1nc2ccc(OC)cc2s1,3%,45µM*,50µM*,?,-6%,?
COc1ccc2c(=O)c3c(=O)n(Cc4ccco4)c(-c4ccccc4)nc3oc2c1,-12%,?,32µM*,-27%,6%,-13%
CCc1nc2ccccc2c(=O)n1NC(=O)c1c(O)c2ccccc2[nH]c1=O,-10%,82%[59 µM],-7%,79µM*,-1%,?
COc1ccc(NCc2nc3ccccc3n2CCOc2ccccc2C)cc1,.,?,.,20µM*,?,13µM*
O=C(/C=C/c1ccco1)NC(=S)Nc1cccc(C(=O)O)c1,?,8.9µM*,79µM*,20µM*,20µM*,32µM*
COc1cc(CN2CCCCC2C(=O)Nc2ccc(Oc3ccccc3)nc2)ccc1O (stereo unspecified),?,5.6µM*,4%,-28%,18%,-18%
O=C(c1ccc(Br)o1)N1CCN(c2ccccn2)CC1,-8%,-50%[12.7 µM],25µM*,-7%,10%,3%
CN=c1scc(C)n1/N=C/c1ccc2c(c1)OCO2,-7%,?,-5%,?,-37%,40µM*
CC(C)CN(Cc1c(O)ccc2ccccc12)CC(C)C,?,.,5%,-15%,14%,?
Cc1cccc(Nc2nc(CC(=O)O)cs2)c1,-26%,?,?,-35%,-17%,?
O=S(=O)(Nc1ccc(Cl)cc1)c1ccc(N2CCOCC2)c(NC(=S)NC2CC2)c1,8.4µM*,7.9µM*,-86%,-24%,-22%,?
Cc1ccc2nc(-c3cccc(S(=O)(=O)N4CC(C)OC(C)C4)c3)cn2c1 (stereo unspecified),19µM*,-13%,11%,?,16%,-37%
Cc1ccc([N+](=O)[O-])cc1NC(=S)NC(=O)CC(C)(C)C,-17%,-37%,4%,-35%,-8%,-12%
O=C(O)c1cccc(Nc2c3ccccc3nc3ccccc23)c1,1%,.,2%,-14%,21%,21%
O=C1/C(=C/c2ccccn2)SC(=S)N1N1CCOCC1,-9%,56µM*,?,-8%[57.1 µM],17%,?
CCc1nnc(NC(=O)c2nc(S(=O)(=O)Cc3ccccc3)ncc2Cl)s1,-16%,28µM*,?,7.9µM*,18%[57 µM],?
O=C(N/N=C/c1ccccn1)c1cccs1,-2%,-8%,-98%,?,32%,32µM*

# Screens deposited in PubChem BioAssay by National Center for Advancing Translational Sciences (NCATS).
